High-throughput results as filed in PubChem BioAssay.
In the library only some 9% were active in any assay of this set; here they are far more common.
ALDH1A1 block – ALDH1A1 (human) enzyme inhibition; Potency, µM (top dose mostly 75.3 µM), for inactives: top-dose activity, negative = inhibition, usual class: inhibitors; Purified ALDH1A1, NADH fluorescence, propionaldehyde substrate; AID 1030; P00352; 7.3% of 220,000 active; active means well fitted inhibition curve with a large enough effect, not every such curve was filed as active; inconclusive means small, poorly fitted or top-dose-only effect, or another doubt; inactive means no such curve, though single readings can be large or run the other way;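 further: plate controls were no enzyme wells and a reference inhibitor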
Target sequence (P00352 whole entry, looked up): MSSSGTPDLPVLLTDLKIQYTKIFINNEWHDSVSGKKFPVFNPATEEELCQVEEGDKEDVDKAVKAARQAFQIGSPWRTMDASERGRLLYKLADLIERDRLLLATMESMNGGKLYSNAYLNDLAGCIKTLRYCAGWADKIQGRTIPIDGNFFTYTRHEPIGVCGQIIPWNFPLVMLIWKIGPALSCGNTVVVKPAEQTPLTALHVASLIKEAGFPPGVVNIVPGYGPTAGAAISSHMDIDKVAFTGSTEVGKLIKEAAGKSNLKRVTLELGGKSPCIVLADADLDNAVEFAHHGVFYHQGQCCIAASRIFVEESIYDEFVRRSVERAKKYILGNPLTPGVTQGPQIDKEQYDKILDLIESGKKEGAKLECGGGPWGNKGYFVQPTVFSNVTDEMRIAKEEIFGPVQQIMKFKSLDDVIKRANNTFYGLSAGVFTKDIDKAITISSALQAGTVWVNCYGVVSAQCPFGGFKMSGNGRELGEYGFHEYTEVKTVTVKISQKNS
HTT cytoprotect – cytoprotection in Huntington HTT-Q103 PC12 cell model. PC12 HTT-Q103 induced, cytoprotection, ATP luminescence, 40 h. Potency, µM (titrated, usually from 56.4 µM), for the others: cytoprotection (ATP increase), hits mostly activators. 0.14% of 230,000 active. AID 1471; further: % of control where 0% means no effect; nearly all actives have a fitted effect of over 45% in size
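PC12 cells with ecdysone-inducible HTT exon 1 Q103-GFP, induced with 100 nM tebufenozide and co-treated with library compounds in a dose series (1536-well, 1500 cells/well). Cytoprotection read as ATP content by ATPlite luminescence.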
HPGD inh – blocks human HPGD enzyme activity; purified HPGD, NADH fluorescence kinetic, PGE2 substrate; Potency, µM, for the others: at the highest dose activity change, negative = inhibition, actives largely listed as inhibitors; 4.3% of 150,000 active; active means well fitted inhibition curve with a large enough effect, not every such curve was filed as active; inconclusive means small, poorly fitted or top-dose-only effect, or another doubt; inactive means no such curve, though single readings can be large or run the other way; further: on the % scale 0 is the no-effect control and ±100 the full control effect
Target sequence (P15428 whole entry, looked up): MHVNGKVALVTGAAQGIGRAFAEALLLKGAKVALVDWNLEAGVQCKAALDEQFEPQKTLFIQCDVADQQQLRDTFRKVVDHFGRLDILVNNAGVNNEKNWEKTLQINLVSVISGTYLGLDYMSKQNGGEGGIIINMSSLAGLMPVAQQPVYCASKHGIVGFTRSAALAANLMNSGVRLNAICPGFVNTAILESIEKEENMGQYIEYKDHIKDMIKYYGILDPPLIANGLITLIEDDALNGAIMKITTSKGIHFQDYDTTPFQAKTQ
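20 nM HPGD preincubated 15 min at room temperature with compound in 50 mM Tris-HCl pH 8, 0.01% Tween 20. Started with 1 mM NAD+ and 30 uM prostaglandin E2; NADH fluorescence (360/450 nm) read 5 times over 30-s intervals, last minus first.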
HttQ103 aggreg – inhibitors of mutant huntingtin aggregate formation in PC12 cells; PC12 HttQ103-GFP aggregates, Acumen cytometry, 40 h; Potency, µM (titrated, usually from 46.1 µM), for the others: at the highest dose activity change, negative = inhibition, actives largely listed as inhibitors; 1.1% of 220,000 active; further: on the % scale 0 is the no-effect control and ±100 the full control effect; nearly all actives have a fitted effect of over 60% in size
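Multiplexed with ATP-based cell death, this channel scores GFP aggregates in PC12 cells expressing inducible HTTex1-Q103-GFP. Induction used 100 nM tebufenozide; compounds were tested in concentration series.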
Luc counter – counter-screen: inhibitors of Kinase-Glo firefly luciferase | Q27757 | Kinase-Glo luciferase, ATP luminescence, 8 min | Potency, µM (top dose mostly 38.3 µM), inactives show at the top dose activity change, negative = inhibition, actives largely listed as inhibitors | 0.28% of 200,000 active | AID 1379; further: on the % scale 0 is the no-effect control and ±100 the full control effect; nearly all actives have a fitted effect of over 60% in size
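Compound is pinned into ATP-containing buffer (10 uM ATP, imidazole pH 7.2, 7 mM MgCl2). Kinase-Glo luciferase reagent is then added. Light output is recorded following an 8-min room-temperature incubation.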
LMNA splice mod – modulators of lamin A splicing. AID 1487. HeLa LMNA splicing GFP/RFP minigene ratio, 48 h. 0.01% of 200,000 active. Potency, µM (doses to about 46.1 µM), for inactives: at the highest dose ratio change, negative = inhibition, actives largely listed as inhibitors; active means well fitted inhibition curve with a large enough effect in the signal ratio, with a control signal flat, not every such curve was filed as active; inconclusive means small, poorly fitted or top-dose-only effect, or effect the other way, or a change in a side signal; the % refers to the signal ratio; further: on the % scale 0 is the no-effect control and ±100 the full control effect
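S3 HeLa stable clones carrying a lamin A-EGFP splicing minigene plus DsRed2 were seeded at 600 cells/well in Opti-MEM with 2% FBS, pin-dosed and incubated 48 h at 37°C. Acumen cytometry (488 nm) gave the GFP/RFP total-intensity ratio.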
An asterisk follows results filed as active; ? = inconclusive; · = no result shown; [ ] = remark or other dose. Unless noted, the call rests on the fitted dose curve; in most records, active means well fitted curve in the direction sought with a large enough effect; inconclusive means small, poorly fitted or top-dose-only effect, or another doubt; inactive means no such curve, though single readings can be large; an effect the other way counts as inactive or inconclusive. Potency means the concentration at half of the fitted maximal effect.

SMILES | ALDH1A1 block | HTT cytoprotect | HPGD inh | HttQ103 aggreg | Luc counter | LMNA splice mod
O=C(/C=C/c1ccc(Cl)cc1Cl)N(Cc1ccc(Cl)cc1)C1CCS(=O)(=O)C1 (configuration not stated) | 3% | -10%[10 µM] | -8% | 0% | -5% | ?
O=C(COC(=O)CCC(=O)c1ccc(F)cc1)NCc1ccco1 | 10% | -20% | · | -2% | 3% | 5%[46 µM]
CCCCNC(C(=O)Nc1cccc(S(=O)(=O)N2CCOCC2)c1)c1ccccc1 (configuration not stated) | 13µM* | -11% | · | -10% | 4% | -19%[46 µM]
Cc1nn(C)c(C)c1NC(=O)c1cc2nc(-c3ccco3)cc(C(F)(F)F)n2n1 | ? | 0%[10 µM] | · | 18%[9.22 µM] | -3% | ·
Cc1cc(N)n(-c2ncnc3scc(-c4ccc(Cl)cc4)c23)n1 | ? | 8%[10 µM] | -8% | -18% | -1% | -17%
COc1ccc(S(=O)(=O)N(C)c2ccc(C(=O)N3CCOCC3)cc2)cc1 | ? | 1% | 6.3µM* | -18% | 2% | 15%
O=C(Cn1cc(C(F)(F)F)ccc1=O)Nc1cc(S(=O)(=O)N2CCOCC2)ccc1Cl | 10% | 29%[10 µM] | -8% | -14% | -2% | -2%
Cc1[nH]nc(N=CC2=C(O)CC(C)(C)CC2=O)c1-c1ccc(Cl)cc1 | 14µM* | 3%[10 µM] | -19% | -5% | -2% | -11%
CCOC(=O)Cc1csc(/C(=N/O)C(N)=O)n1 | 28µM* | 3% | -12% | 5% | 3% | ?
Cc1ccc2cccc(Oc3ccc([N+](=O)[O-])cc3[N+](=O)[O-])c2n1 | 3% | · | -18% | -2% | 0% | ?
COc1cc(NC(=O)c2ccc3c(=O)n(Cc4ccco4)c(=S)[nH]c3c2)cc(OC)c1OC | 1.3µM* | -82%[10 µM] | -11% | ? | -3% | ?
Cc1nn(CCC(N)=S)c2nc(-c3cccs3)cc(C(F)(F)F)c12 | 13µM* | -4%[10 µM] | 28µM* | 0% | 2% | -7%
CCCCCCc1c(O)nc(SCCN2CCOCC2)[nH]c1=O | 6% | · | · | · | 1% | ·
Cc1ccc(SCCNS(=O)(=O)c2ccc(F)cc2)cc1 | 16µM* | 2%[10 µM] | -7% | -22% | 2% | -15%
CC(=O)N1CCCc2cc(S(=O)(=O)NCCC3=CCCCC3)ccc21 | 1.8µM* | 21%[10 µM] | -11% | -26% | -2% | ?
O=[N+]([O-])c1ccccc1/C=C/C=N/n1c(-c2ccccc2)n[nH]c1=S | ? | · | 7.1µM* | ? | 4% | ?
COCCn1c(=O)c(-c2cn(C)c3ccccc23)nc2cncnc21 | 4% | 15% | -11% | · | -1% | ·
CCOc1cccc(/C(O)=C2/C(=O)C(=O)N(CCOC)C2c2ccco2)c1 (configuration not stated) | 25µM* | -4% | -22% | 26% | 2% | 13%
CCOc1ccc(N(CC(=O)Nc2ccc(OC)cc2)S(C)(=O)=O)cc1 | 18µM* | -1%[10 µM] | -10% | 12% | -4% | 0%
Cc1ccc(N2CSC3=C(C#N)C(c4cccs4)CC(=O)N3C2)cc1 (configuration not stated) | 8.9µM* | -38% | 7.9µM* | -8% | 1% | -1%
CCOC(=O)CNC(=O)N1CCCC(CCC(=O)NCc2ccc(F)c(F)c2)C1 (configuration not stated) | 32µM* | -24% | · | -23% | 8% | ·
N#CC1=C(N)NC(SCC(=O)O)=C(C#N)C12CCCC2 | 5.6µM* | -4% | 13µM* | -7% | 13% | 4%
COCC(=O)N1CCC[C@@]2(CCN(Cc3ccccc3)C2)C1 | -4% | 24% | -5% | · | -4% | ·
Cc1[nH][nH]c(=O)c1C(c1cc([N+](=O)[O-])ccc1O)c1c(C)[nH][nH]c1=O | -3% | 2%[10 µM] | -11% | -16% | 0% | -5%
O=C(CCN1CCN(c2ccccc2)CC1)N/N=C/c1ccccc1O | 1% | -131% | · | 13µM* | -1% | ?
SMILES | ALDH1A1 block | HTT cytoprotect | HPGD inh | HttQ103 aggreg | Luc counter | LMNA splice mod
COc1cccc(NC(=S)N(Cc2ccco2)C(C)c2ccco2)c1 (configuration not stated) | 4% | 12%[10 µM] | -4% | -5% | 1% | 0%
O=C(CSc1ncn[nH]1)Nc1nnc(-c2ccccc2)s1 | 28µM* | -30% | -26% | 8% | 10% | ?
O=C1CC2(CCCC2)CC(=O)N1CCNCC1COc2ccccc2O1 (configuration not stated) | 28µM* | -19% | · | · | · | ·
CN(C)c1ccccc1C(=O)N1CCCC(C(=O)c2ccc3ccccc3c2)C1 (configuration not stated) | ? | 9% | · | 32µM* | · | ·
CC(O)CNc1ccc(-c2nn(C)c(=O)c3ccccc23)cc1[N+](=O)[O-] (configuration not stated) | 7.9µM* | -27% | · | -5%[9.22 µM] | 1% | ·
O=C(c1cccc(F)c1)N1CCN(C(=O)c2nn3cccnc3c2Cl)CC1 | 20µM* | 7%[10 µM] | -18% | -6% | -4% | 6%
CC(=O)CCc1c(C)nc2ccc(C(=O)O)cc2c1Cl | ? | -21%[1.9 µM] | ? | -10% | 11% | -6%
CCN1C(C)=C(C)S/C1=C1\SC(=S)N(N)C1=O | 20µM* | · | · | · | -1% | ·
CC(/C=N/NC(=S)Nc1cccc(S(=O)(=O)N(C)C)c1)c1ccccc1 (configuration not stated) | 7.9µM* | 19%[10 µM] | 35µM* | -21% | -2% | -12%
COc1ccc(C(=O)NCc2ccccc2OC)cc1 | -1% | -4%[10 µM] | -16% | -4% | -2% | -12%
O=S(=O)(Cc1nc2ccccc2s1)c1ccccc1 | -6% | -16%[10 µM] | -6% | -22% | -4% | -4%
Cc1ccc(/C=C/C2=CC3(C)CC2(C)C(c2ccc(C)cc2)CC3=O)cc1 (configuration not stated) | ? | -3%[10 µM] | · | · | · | ·
O=C(CNC(=S)N(Cc1ccccc1)Cc1cccnc1)NC1CCCCC1 | 13µM* | -16%[10 µM] | -4% | 16% | 0% | -5%
O=C1C=C(NCc2ccc(Cl)cc2)CC(c2ccco2)C1 (configuration not stated) | -7% | 2% | -17% | -2% | 13% | -9%
CN(c1ccc(C(=O)NCCSC(C)(C)C)cc1)S(C)(=O)=O | 1% | 2% | 5% | -7% | 4% | -9%
CN1C(=O)C2(NC(=O)c3ccccc3N2C)c2ccccc21 (configuration not stated) | · | 9%[10 µM] | · | -13%[9.22 µM] | · | ·
O=C(NNc1ccccc1[N+](=O)[O-])NC1CCCCC1 | 25µM* | -8% | · | 7% | -1% | -16%[9.22 µM]
c1ccc(Cc2noc(CN3CCC(CN4CCOCC4)CC3)n2)cc1 | 8% | 28%[10 µM] | · | 16%[9.22 µM] | 2% | 4%[46 µM]
Cc1ccc(C)c(CSc2nnc(-c3ccccn3)n2N)c1 | 10µM* | 19% | 16µM* | ? | 4% | 17%
